# BAZ2B inh – blocks human BAZ2B. AID 504333. Potency, µM (top dose mostly 114 µM), for the others: at the top dose activity change, negative = inhibition, most hits filed as inhibitors. AlphaScreen BAZ2B-H3K14Ac peptide displacement. actives 4.4% (n = 360,000); also: % is scaled to controls: 0 for no effect and ±100 for the full control effect; nearly all actives have a fitted effect of over 60% in size
#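 Inhibition is scored as reduced AlphaScreen emission. The BAZ2B/b-H3(5-23)K14Ac complex (50 nM each) in PBS pH 7.4, 0.01% Tween-20 meets compound (up to 110 uM) for 30 min at RT before bead addition.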
# HP1b binding inh – inhibitors of HP1-beta chromodomain binding to methylated histone tails; AlphaScreen HP1-beta / biotin-H3K9me3 peptide binding; Potency, µM (highest dose often 114 µM), for the others: at the highest dose activity change, negative = inhibition, most hits filed as inhibitors; actives 0.56% (n = 390,000); AID 540317; also: nearly all actives have a fitted effect of over 70% in size
# Target sequence (P83916 whole entry, looked up): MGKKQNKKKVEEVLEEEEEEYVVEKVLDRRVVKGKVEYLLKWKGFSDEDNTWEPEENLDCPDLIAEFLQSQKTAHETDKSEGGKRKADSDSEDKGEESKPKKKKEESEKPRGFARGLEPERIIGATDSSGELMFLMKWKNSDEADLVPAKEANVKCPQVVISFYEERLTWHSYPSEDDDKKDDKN
#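 AlphaScreen: HP1-beta (50 nM) preformed 30 min with biotin-H3(1-18)K9me3 peptide (50 nM) in PBS pH 7.4, 0.01% Tween-20. Compound added for 30 min at RT, then streptavidin donor/nickel chelate acceptor beads (10 ug/mL) for 30 min.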
# JMJD2A Tudor – inhibitors of human JMJD2A Tudor domain; O75164; AlphaScreen JMJD2A-Tudor / H3K4me3 peptide binding; Potency, µM (doses to about 114 µM), without a hit: top-dose activity change, negative = inhibition, most hits filed as inhibitors; actives 4.4% (n = 390,000); also: % is scaled to controls: 0 for no effect and ±100 for the full control effect; nearly all actives have a fitted effect of over 50% in size
# Sfp inh – Sfp phosphopantetheinyl transferase inhibition; Q9F4F7; Biochemical Sfp PPTase activity, qHTS; Potency, µM, inactives show largest response in the series, negative = inhibition, hits mostly inhibitors; actives 3.5% (n = 310,000);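 also: the enzyme is Sfp with the accession as filed and its product quenches rhodamine fluorescence; 0% = enzyme reaction without inhibitor and -100% = no enzyme wells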
#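 Sfp 15 nM + cpd, 15 min RT; start w/ rhodamine-CoA 5 uM, BHQ-2-YbbR 12.5 uM (final); 50 mM Hepes pH 7.6, 10 mM MgCl2, 0.01% NP-40, 0.01% BSA; read 525/598 nm at 0 and 30 min.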
# G9a inh – blocks human histone lysine methyltransferase G9a; Q96KQ7; G9a H3K9 monomethylation, AlphaScreen, 2 h; Potency, µM (series often up to 102 µM), without a hit: at the highest dose activity, negative = inhibition, actives largely listed as inhibitors; actives 8.8% (n = 350,000); AID 504332; also: % is scaled to controls: 0 for no effect and ±100 for the full control effect; nearly all actives have a fitted effect of over 75% in size
# Target sequence (Q96KQ7 913-1193 limits assumed): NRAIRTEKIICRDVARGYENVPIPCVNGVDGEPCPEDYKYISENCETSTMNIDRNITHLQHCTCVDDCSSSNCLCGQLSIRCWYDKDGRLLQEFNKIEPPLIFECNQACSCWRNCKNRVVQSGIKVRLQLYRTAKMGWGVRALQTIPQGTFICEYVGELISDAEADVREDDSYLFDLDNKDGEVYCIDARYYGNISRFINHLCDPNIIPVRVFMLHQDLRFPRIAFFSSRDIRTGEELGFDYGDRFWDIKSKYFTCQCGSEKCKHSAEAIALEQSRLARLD
#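 AlphaScreen read-out: biotin-H3K9 peptide (500 nM) methylation by 20 nM enzyme with 20 uM SAM, 2 h at room temperature after 15 min compound preincubation; anti-monomethyl H3K9 antibody plus donor/acceptor beads, 10 min dark.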
# Active calls of the source: *; ? = inconclusive; . = no result shown; [ ] = dose if it differs, or a comment. Sampled rows, rich in hits. Any-hit rate of the full collection: about 12%. Calls follow the shape of the dose curve; as a rule, active = well fitted curve in the direction sought with a large enough effect; inconclusive = small, poorly fitted or top-dose-only effect, or another doubt; inactive = no such curve, though single readings can be large; an effect the other way counts as inactive or inconclusive. Potency is read from the fitted curve at half-maximal effect.
SMILES,BAZ2B inh,HP1b binding inh,JMJD2A Tudor,Sfp inh,G9a inh
Cn1c(SCC(=O)N/N=C/C=C\c2ccco2)nc2ccccc21,?,?,56.2µM*,-65.1%,.
CCCCC(=O)NNC(=S)NC(=O)c1ccc([N+](=O)[O-])cc1,?,?,31.6µM*,20µM*,2.82µM*
CN1CCOc2ccc(S(=O)(=O)N3CCN(S(=O)(=O)c4c(F)cccc4F)CC3)cc21,12.7%,.,-13.7%,.,7.8%[12.7 µM]
O=C1C(Cl)=C(NS(=O)(=O)c2ccc([N+](=O)[O-])cc2)C(=O)c2ccccc21,44.7µM*,?,?,-17.8%,-154.1%[59 µM]
COc1cccc(CN(C)CC(=O)Nc2sc3c(c2C#N)CCC3)c1OC,79.4µM*,40.3%,-7.7%,-27.9%,-33.3%
O=C(CSc1nc2ccc(Cl)cc2[nH]1)Nc1ccc2[nH]c(=O)[nH]c2c1,3.3%,14.7%,?,.,5.62µM*
O=C(CSc1ncccc1C(=O)O)NC12CC3CC(CC(C3)C1)C2,?,27.1%,1.7%,?,31.6µM*
O=C(NCc1ccco1)c1ccc(CS(=O)(=O)Cc2ccc(Cl)cc2)o1,-11.0%,15.6%,-21.6%,7.5%,-33.8%
Cn1cccc1Cc1nnc(SCC(=O)N2CCCCCC2)n1-c1ccc(F)cc1,-33.1%,29.2%,-23.2%,-14.2%,50.1µM*
CN=c1scc(-c2ccccc2F)n1/N=C(\C)c1cccnc1,35.5µM*,?,15.8µM*,7.0%,15.8µM*
CC(=O)c1cccc(NC(=O)CCS(=O)(=O)c2cc(Br)cc3c2N(C(=O)C2CC2)CC3)c1,-11.9%,46.7%,?,.,-6.0%[59 µM]
CCOC(=O)c1c(NC(=O)C2C3C=CC(C3)C2C(=O)O)sc2c1CCCC2 (configuration not stated),-29.3%,35.3%,-18.8%,13.6%,-42.7%
COc1cc(/C=C2\C(=O)NN(c3ccc(C)cc3)C2=O)cc([N+](=O)[O-])c1O,39.8µM*,?,?,-10.6%,14.1µM*
CC(C)C(Nc1ccc(C(F)(F)F)cc1[N+](=O)[O-])C(=O)O (configuration not stated),.,33.1%,-6.3%,11.8%,?
CC(C)NC(=O)/C(=C/c1ccco1)c1ccccc1,-7.5%,9.7%,-9.1%,-45.7%,.
O=C(N[C@@H](Cc1ccccc1)C(=O)O)c1cccnc1,-33.6%,44.8%,-9.7%,10.7%,50.1µM*
O=C(N/N=C/c1ccccn1)c1ccc(NC(=O)c2ccccc2Cl)cc1,-3.3%,-1.3%,-28.6%,-12.1%,3.3%
O=C(CCSc1nc(-c2ccc3c(c2)OCO3)cc(C(F)(F)F)n1)NCc1ccco1,-3.4%,49.7%,0.0%,39.8µM*,4.8%
CCOC(=O)c1c(C)n(-c2ccc(OC)cc2)c2ccc(O)c(CN(C)C)c12,-29.0%,10.5%,-19.1%[11.4 µM],-3.7%,?
Nc1nnc(/C=C/c2cccc([N+](=O)[O-])c2)s1,-17.5%,27.6%,0.7%,-2.9%,?
O=C(Nc1nc2c(F)cc(F)cc2s1)c1ccco1,3.8%,20.0%,-15.3%,9.7%,-12.5%
Cc1cc(=O)[nH]c(SCC(=O)c2ccccc2)c1C#N,-6.1%,49.2%,-14.0%,20µM*,?
O=C(O)C1=CC[C@@H](c2ccc(Cl)cc2)N(S(=O)(=O)c2ccc(Cl)cc2)[C@H]1c1ccc(Br)cc1,.,0.8%,-26.0%,.,.
COc1cc(/C=C2/CCCC(C(=O)C(F)(F)F)=C2O)ccc1O,?,-6.8%,-27.1%,-29.2%,-125.8%[59 µM]
COc1ccccc1NS(=O)(=O)c1ccc2nc(CCl)[nH]c2c1,-29.3%,16.9%,-18.7%,-19.9%,20µM*
SMILES,BAZ2B inh,HP1b binding inh,JMJD2A Tudor,Sfp inh,G9a inh
COCCN(CC(=O)Nc1cccc(C)c1C)C(=O)Cc1ccsc1,.,29.3%,-5.9%,.,.
COc1ccc(C2Nc3ccccc3C(=O)N2Cc2ccccc2)cc1COc1ccc(NC(=O)c2ccccc2)cc1 (configuration not stated),.,.,-25.9%,.,.
N#CC1=C(SCc2ccccc2)NC(=O)CC1c1ccco1 (configuration not stated),.,-1.5%,-31.6%,44.7µM*,?
CCOC(=O)CSC1=NC(=O)/C(=C\c2ccc(Cl)cc2)S1,-33.3%,14.4%,?,?,35.5µM*
Cc1ccn2c(C(=O)CSc3ccc(Cl)cc3Cl)c(C)nc2c1,-23.8%,32.7%,-9.6%[11.4 µM],9.3%,-3.1%
COc1ccc(CCNC(=O)C(C)n2nc(C)c3sc4ccccc4c3c2=O)cc1OC (configuration not stated),0.9%,32.7%,-0.7%,.,-31.3%[59 µM]
O=C(CC1(O)C(=O)N(CCc2ccccc2)c2ccccc21)c1ccccn1 (configuration not stated),-17.9%,12.5%,-12.8%,-7.6%,?
COc1ccc(N2CCN(C(CNS(=O)(=O)c3cccs3)c3cccnc3)CC2)cc1 (configuration not stated),?,-15.0%,?,9.9%,89.1µM*
O=C(NCCSc1c[nH]c2ccccc12)c1ccccc1Cl,-16.7%,21.2%,-21.5%,.,-42.8%[59 µM]
CC1CCN(S(=O)(=O)c2ccc3c(c2)oc(=O)n3CC(=O)NC(C)c2ccccc2)CC1 (configuration not stated),-25.9%,17.4%,-25.2%,.,?
COc1ccccc1-c1nc(C#N)c(NCc2ccc(F)cc2)o1,50.1µM*,?,-34.4%,-2.8%,?
COc1cc(C2Oc3ccccc3C=C2[N+](=O)[O-])cc(OC)c1OC (configuration not stated),35.5µM*,-20.0%,56.2µM*,?,.
CCn1c2ccccc2c2cc(NC(=O)C(=O)N3CCOCC3)ccc21,-18.9%,?,?,0.2%,?
Cc1cc(C)n(CC(O)COc2c(C)cccc2C)n1 (configuration not stated),-5.0%,41.1%,1.4%,15.4%,-1.5%
COc1ccc(C2COc3c(ccc(O)c3OC)C2)c(OC)c1O (configuration not stated),.,.,.,-11.1%,-39.0%[2.33 µM]
CC1CCN(C(=O)CSc2nnc(Cc3cccn3C)n2-c2ccc(F)cc2)CC1,-34.1%,-10.9%,?,7.2%,?
COc1cc2nc(N(CCCN(C)C)C(=O)c3ccc(C(=O)c4ccccc4)cc3)sc2cc1OC,?,?,?,.,50.1µM*
CC(=O)C1=C(C)OC(N)=C(C#N)C1c1cc([N+](=O)[O-])ccc1Cl (configuration not stated),-9.8%,34.7%,-19.3%,-3.6%,.
Cc1ccc(N(C(=O)CS(=O)CC(=O)Nc2ccc(F)cc2)C(C)C(=O)NC(C)(C)C)cc1 (configuration not stated),0.0%,15.0%,2.1%,1.2%,70.8µM*
Cc1cc(C)n2c(Nc3ccccc3)c(-c3ccccc3)nc2n1,-23.9%,27.7%,-13.7%,.,-3.9%[59 µM]
